Measurements reported in PubChem BioAssay AID449762 (Southern Research Specialized Biocontainment Screening …, 2010).
Hit rate of the full screen: of about 330,000 compounds, about 1,900 (0.58%) were called active. About 4% were inconclusive and are not listed. Not all results are given here. Entries with a potency or affinity are not part of this list. Values without a mark were called inactive. Cut-off read from the data, not from the text of the source: inconclusive = inhibition above about 70% without an active follow-up result; inactive = below that.

Assay: M. tuberculosis growth inhibition, HTS (AID 449762);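 note: bacterial growth assessed after seven days of incubation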
Settings: M. tuberculosis H37Rv growth inhibition, 7H9 media; at 25 µM; active compounds read high

**Q.** Which inhibition does the source give for `CCCCCOc1ccc(CSc2ncn[nH]2)cc1` here?
**A.** 29.4%

**Q.** Which inhibition does the source give for `COc1cccc(CN2C(=O)C(C)Oc3ccccc32)c1` (stereo not given) here?
**A.** -3.69%

**Q.** With `O=C(CSc1nncc2ccccc12)N1CCOCC1` as the compound, how does the inhibition read?
**A.** -0.48%

**Q.** For `O=C1COc2ccc(S(=O)(=O)CCC(=O)N3CCN(c4ccccc4)CC3)cc2N1`, which inhibition is on record?
**A.** -9.62%

**Q.** With `O=C(NCCN1CCOCC1)c1ccc(Cl)nc1Cl` as the compound, how does the inhibition read?
**A.** -1.1%

**Q.** For `CN(CCOc1ccccc1)Cc1nc2cc(Cl)ccc2c(=O)[nH]1`, which inhibition is on record?
**A.** 58.8%

**Q.** For `CC(c1nc2ccccc2c(=O)[nH]1)N(C)c1ccc2ccccc2c1` (stereo not given), which inhibition is on record?
**A.** -13.1%

**Q.** Which inhibition does the source give for `CCC(Sc1nc(C)cc(=O)[nH]1)C(=O)Nc1ccc(Cl)cn1` (stereo not given) here?
**A.** -1.49%

**Q.** With `COc1ccc(CCN(C(=O)c2cccc(F)c2)C2CC(=O)N(c3ccc(OC)cc3)C2=O)cc1` (stereo not given) as the compound, how does the inhibition read?
**A.** 2.05%

**Q.** With `CCN(CC(=O)Nc1c(F)cccc1F)C(=O)CCCc1nc2ccccc2c(=O)[nH]1` as the compound, how does the inhibition read?
**A.** 5.24%

**Q.** For `Cc1cccc(CCNC(=O)CC2C(=O)NCCN2CC2CCCCC2)n1` (stereo not given), which inhibition is on record?
**A.** 0.82%

**Q.** With `CCOC(=O)c1c(NC(=O)CSc2ncccn2)sc2c1CC(C)(C)NC2(C)C` as the compound, how does the inhibition read?
**A.** 8.68%

**Q.** For `CCOC(=O)c1c(NC(=O)CSc2nc3ccccc3[nH]2)sc2c1CC(C)(C)NC2(C)C`, which inhibition is on record?
**A.** 35.9%

**Q.** With `O=C(O)CC(Cc1ccc(Cl)cc1)C(=O)NCc1ccccc1` (stereo not given) as the compound, how does the inhibition read?
**A.** -1.83%

**Q.** Which inhibition does the source give for `O=C(O)c1cnn(-c2nc(-c3cccc(F)c3)cs2)c1C(F)(F)F` here?
**A.** -9.37%

**Q.** Which inhibition does the source give for `CCCNC(=O)c1ccccc1NC(=O)Nc1ccccc1C` here?
**A.** -3.01%

**Q.** With `COc1ccc2cc1Oc1ccc(cc1)CC1c3c(cc(OC)c4c3Oc3cc5c(cc3O4)CCNC5C2)CCN1C` (stereo not given) as the compound, how does the inhibition read?
**A.** 2.26%

**Q.** With `COc1ccc2cc1Oc1ccc(cc1)C[C@H]1c3cc(c(OC)cc3CCN1C)Oc1c(OC)c(OC)cc3c1[C@H](C2)N(C)CC3` as the compound, how does the inhibition read?
**A.** -2.74%

**Q.** For `COc1ccc(NC(=O)C2CCCO2)cc1Cl` (stereo not given), which inhibition is on record?
**A.** 55.9%

**Q.** With `COc1cc(C(=O)NCCOc2ccc(Cl)cc2)ccc1OCc1c(C)noc1C` as the compound, how does the inhibition read?
**A.** -3.72%

**Q.** For `CCCC(=O)Nc1ccc2c(c1)nc(CN1CCCC1)n2C`, which inhibition is on record?
**A.** -1.98%

**Q.** With `Cc1cc(C)n2nc(C(=O)OC(C)C(=O)c3ccccc3)nc2n1` (stereo not given) as the compound, how does the inhibition read?
**A.** 7.53%

**Q.** With `O=C(NCCCn1ccnc1)c1cc(-c2cccnc2)nc2ccc(Br)cc12` as the compound, how does the inhibition read?
**A.** 4.38%

**Q.** With `Cc1ccc(-c2cc(C(=O)NCCCn3ccnc3)c3cc(Br)ccc3n2)o1` as the compound, how does the inhibition read?
**A.** 4.01%

**Q.** With `COc1ccc(OCC(O)Cn2c(N)nc3c2c(=O)[nH]c(=O)n3C)cc1` (stereo not given) as the compound, how does the inhibition read?
**A.** -6.1%
